For 60 compounds, fluorescence ratio to DMSO results are on record in PubChem BioAssay AID602162 (NMMLSC, 2011).

About 690 (0.19%) of roughly 360,000 compounds were called active.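 The calls were made as follows: active = fluorescence ratio to DMSO below 75%, the collection mean minus 3 SD; inconclusive = too few cells collected in the well; inactive = the rest.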 Shown is part of a subset that was picked to be rich in actives.

ATP-binding cassette sub-family B member 6 (Homo sapiens), sequence (Q9NP58 whole entry, looked up): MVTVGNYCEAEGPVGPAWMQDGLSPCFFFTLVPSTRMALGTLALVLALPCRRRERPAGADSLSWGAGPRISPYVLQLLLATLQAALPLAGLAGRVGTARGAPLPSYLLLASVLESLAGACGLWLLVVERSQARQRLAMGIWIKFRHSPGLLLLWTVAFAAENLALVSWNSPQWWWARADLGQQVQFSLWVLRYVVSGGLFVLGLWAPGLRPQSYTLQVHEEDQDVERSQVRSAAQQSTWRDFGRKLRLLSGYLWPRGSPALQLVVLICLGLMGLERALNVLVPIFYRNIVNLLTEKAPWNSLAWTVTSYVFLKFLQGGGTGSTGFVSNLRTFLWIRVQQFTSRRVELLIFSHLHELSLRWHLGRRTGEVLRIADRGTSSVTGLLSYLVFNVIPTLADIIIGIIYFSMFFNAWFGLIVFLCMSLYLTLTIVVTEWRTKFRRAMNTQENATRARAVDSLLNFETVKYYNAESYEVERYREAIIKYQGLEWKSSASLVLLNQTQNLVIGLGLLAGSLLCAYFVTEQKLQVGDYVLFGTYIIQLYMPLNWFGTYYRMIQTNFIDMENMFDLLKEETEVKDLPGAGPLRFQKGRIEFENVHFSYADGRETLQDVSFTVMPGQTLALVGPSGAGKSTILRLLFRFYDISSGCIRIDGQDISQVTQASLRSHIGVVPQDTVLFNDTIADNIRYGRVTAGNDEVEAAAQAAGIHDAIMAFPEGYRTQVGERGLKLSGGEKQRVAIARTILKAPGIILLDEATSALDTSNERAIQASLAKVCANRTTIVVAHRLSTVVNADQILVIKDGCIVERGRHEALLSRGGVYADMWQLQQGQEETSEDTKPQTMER

The assay has as its target ATP-binding cassette sub-family B member 6 (Homo sapiens) (UniProt Q9NP58). Description: blockers of ABCB6-driven porphyrin uptake – K562-ABCB6 cells, flow cytometry, MLPCN library, primary screen (AID 602162).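 Also: signal is porphyrin accumulated inside mitochondria; 100% equals median channel fluorescence of DMSO control wells; lower ratio means ABCB6 inhibition with less porphyrin fluorescence.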 Particulars: K562-ABCB6 porphyrin accumulation, 1 h, at 10 µM, stronger effect = lower value. In general terms: In flow cytometry, cells or beads pass a laser one at a time.
Regarding `O=C(CN1C(=O)NC2(CCCC2)C1=O)Nc1ccc(F)c(F)c1F`, the fluorescence ratio to DMSO was 104% (inactive).
For the compound `O=C(Nn1cnc2ccccc2c1=O)c1ccc(F)cc1Cl`, the fluorescence ratio to DMSO was 26% (active).
Under `CCOC(=O)c1cc(-c2sc(NC(=O)c3ccccc3)nc2C)n(-c2ccc(Br)cc2)n1` stands 90% (inactive).
Take `CCOc1ccc(NC(=O)CC2NCCNC2=O)cc1` (stereo not given): the fluorescence ratio to DMSO is 73% (active).
Take `CCc1ccc(-c2cc(C(=O)NN3CCN(C)CC3)c3ccccc3n2)cc1`: the fluorescence ratio to DMSO was 99% (inactive).
As to `CC(=O)c1cccc(NC(=O)CN2C(=O)c3cccnc3Oc3ccc(Cl)cc32)c1`, the fluorescence ratio to DMSO is 114% (inactive).
Consider `Cc1ncn2cc(-c3ccc(Cl)cc3Cl)[nH]c(=O)c12`, for which the fluorescence ratio to DMSO is 96% (inactive).
Regarding `CC1CCCC(NC(=O)c2cc(-c3ccncc3)nc3ccccc23)C1C` (stereo not given), the fluorescence ratio to DMSO is 96% (inactive).
The figure for `COc1ccc(S(=O)(=O)N2CCOCC2)cc1NC(=O)CSc1ncnc2ccccc12` is 92% (inactive); for `COc1ccc(CCNS(=O)(=O)c2ccc(C(=O)NCc3ccco3)cc2)cc1OC` it is 100% (inactive).
Consider `ON=C1/C(=N\O)CC2(C/C1=N/O)OCCO2`, for which the fluorescence ratio to DMSO is 103% (inactive).
With `O=C(NCCSc1ncc(-c2ccccc2)[nH]1)c1ccco1`, the fluorescence ratio to DMSO was 74% (active).
Under `CS(=O)(=O)N(CC(=O)N1CCc2ccccc2C1)c1ccc(Br)cc1` stands 95% (inactive).
`Cn1ccnc1SCC(=O)Nc1ccc2c(c1)OCCO2`: the fluorescence ratio to DMSO is 101% (inactive).
The figure for `CCOC(=O)C1CCCN(C(=O)COc2ccc(N(C)S(=O)(=O)c3ccc(C)cc3)cc2)C1` (stereo not given) is 98% (inactive); for `CCOc1cc(/C=C2/N=C(c3ccc(C(C)(C)C)cc3)OC2=O)cc(Cl)c1OS(C)(=O)=O` it is 102% (inactive); for `Cc1ccc2nc3c(cc(C(=O)NCCc4ccccc4)c(=N)n3CC3CCCO3)c(=O)n2c1` (stereo not given) it is 66% (active).
With `CCC(C)NC(=O)CN(C1CCCCC1)S(C)(=O)=O` (stereo not given), the fluorescence ratio to DMSO was 98% (inactive).
Turning to `Cc1ccccc1OCC(=O)Nc1nnc(S(=O)(=O)N2CCCC2)s1`, the fluorescence ratio to DMSO is 56% (active).
In the case of `Cc1sc2ncn(CC(=O)NCCCC(=O)N(C)Cc3ccccc3)c(=O)c2c1C`, the fluorescence ratio to DMSO is 97% (inactive).
As to `COC(=O)c1ccc(C2NC(=O)NC(C)=C2C(=O)N(C)C)cc1` (stereo not given), the fluorescence ratio to DMSO was 117% (inactive).
For the compound `CC(C(=O)Nc1ccc(F)c(F)c1F)N1CCCCCC1` (stereo not given), the fluorescence ratio to DMSO is 74% (active).
As to `C/C(CCc1ccccc1)=N\NC(=O)c1ccc(CN2CCOCC2)cc1`, the fluorescence ratio to DMSO is 97% (inactive).
For `Fc1ccccc1OCCSc1nc2ccccc2o1`, the fluorescence ratio to DMSO is 89% (inactive).
Turning to `NC(=O)c1ncc(C(F)(F)F)cc1Oc1ccc(F)cc1`, the fluorescence ratio to DMSO was 91% (inactive).
As to `CCS(=O)(=O)N1CCC(N2CCN(c3ccccc3)CC2)CC1`, the fluorescence ratio to DMSO was 70% (active).
Take `Cc1ccc(S(=O)(=O)N2CCC(Oc3ccc(-n4cnnn4)cc3)CC2)cc1`: the fluorescence ratio to DMSO is 96% (inactive).
In the case of `COC(=O)c1ccc(CSc2ccc(S(=O)(=O)N3CCCCC3)cn2)cc1`, the fluorescence ratio to DMSO is 100% (inactive).
The figure for `CCn1ccnc1CNC(=O)CC1C(=O)NCCN1Cc1ccc(F)cc1Cl` (stereo not given) is 92% (inactive); for `COc1ccc(CCNC2=C(Cl)C(=O)N(Cc3ccccc3)C2=O)cc1OC` it is 73% (active); for `Cc1ccc(S(=O)(=O)N(CC(=O)N2CCc3ccccc3C2)c2cccc(Cl)c2)cc1` it is 90% (inactive).
The figure for `C=CCn1c(CNS(=O)(=O)c2ccc(Br)cc2)nnc1SC` is 96% (inactive); for `CCCOP(=O)(c1ccc(N(C)C)cc1)C(O)c1cc(OC)c(OC)c(OC)c1` (stereo not given) it is 94% (inactive); for `CC(C)C(=O)N1CCN(c2nc(-c3ccccc3)c3c(c2C#N)CC(C)(C)OC3)CC1` it is 111% (inactive).
The figure for `Cc1ccc(CN(C(=O)c2sc3ccccc3c2Cl)C2CCS(=O)(=O)C2)cc1` (stereo not given) is 95% (inactive).
Turning to `CCOc1ccc(C(=O)COC(=O)c2ccc(-n3cnnn3)cc2)cc1`, the fluorescence ratio to DMSO was 101% (inactive).
Regarding `Cc1ccccc1OC(=O)Cn1c(C(F)(F)F)nc2ccccc21`, the fluorescence ratio to DMSO was 93% (inactive).
On to `O=C(COc1nsnc1N1CCOCC1)Nc1ccccc1Cl`, for which the fluorescence ratio to DMSO was 95% (inactive).
Turning to `O=C(Nc1ccccc1C(=O)N1CCCCCC1)c1ccccc1Cl`, the fluorescence ratio to DMSO was 99% (inactive).
For the compound `CCOc1ccc(CCNC(=O)CN2C(=O)NC3(CCc4ccccc43)C2=O)cc1OCC` (stereo not given), the fluorescence ratio to DMSO was 103% (inactive).
Turning to `CN(Cc1ccccc1)C(=O)CCC1CCN(C(=O)c2ccco2)CC1`, the fluorescence ratio to DMSO is 90% (inactive).
The figure for `CCCn1c(O)c(CN2CCCC(C)C2)c(C)c(C#N)c1=O` (stereo not given) is 96% (inactive); for `CCOc1ccc(NC(=O)CCC(=O)NNC(=O)NC2CCCCC2)cc1` it is 98% (inactive).
Turning to `COc1ccccc1N1CCN(C(=O)c2cc(=O)c3cc(C)cc(C)c3o2)CC1`, the fluorescence ratio to DMSO is 101% (inactive).
The figure for `O=S(=O)(c1ccc(F)cc1)n1ccc(-c2cnc(-c3ccccc3)s2)n1` is 91% (inactive).
For the compound `Cc1cc(C(=O)CSc2nc(N)cc(=O)[nH]2)c(C)n1CCc1ccc(Cl)cc1`, the fluorescence ratio to DMSO was 95% (inactive).
Consider `COc1ccc(C(=O)OCC(=O)c2ccc(Cl)s2)c(OC)c1OC`, for which the fluorescence ratio to DMSO was 101% (inactive).
As to `COc1ccccc1S(=O)(=O)NCc1ccc(C(=O)N(C)Cc2ccc(F)cc2)cc1`, the fluorescence ratio to DMSO is 92% (inactive).
Under `O=C(OCC(=O)N1CCCCC1)c1ccc(OC(F)(F)F)cc1` stands 95% (inactive); under `CC1CCCCC1NC(=O)NC(=O)COC(=O)C1=NN(c2ccccc2)C(=O)CC1` (stereo not given), 102% (inactive).
Under `O=C(c1ccc(Cl)cc1)c1cnc(Nc2ccccc2)s1` stands 70% (active); under `CCOc1ccc2[nH]c3nc(SCC(=O)NC4CCCC4)nnc3c2c1`, 96% (inactive).
Consider `Cc1cccc(C(=O)NCc2nnc(SC(C)C(=O)Nc3nnc(C)s3)n2C)c1` (stereo not given), for which the fluorescence ratio to DMSO is 101% (inactive).
Regarding `Cc1cccc(N2CCN(C(=O)CCS(=O)(=O)c3ccc4c(c3)NC(=O)C(C)S4)CC2)c1C` (stereo not given), the fluorescence ratio to DMSO was 74% (active).
As for `COc1ccccc1CNC(=O)CSc1nc(=O)n(Cc2ccncc2)c2c1CCC2`, the fluorescence ratio to DMSO is 100% (inactive).
For `O=C(c1cccc(S(=O)(=O)N2CCCC2)c1)N(Cc1ccco1)C1CCS(=O)(=O)C1` (stereo not given), the fluorescence ratio to DMSO was 97% (inactive).
The figure for `CN(C(=O)c1ccccc1)c1nccnc1C#N` is 98% (inactive).
Under `Cc1nccn1-c1ccc(NC(=O)[C@H]2O[C@@H](n3ccc(=O)[nH]c3=O)[C@H](O)[C@@H]2O)cc1` stands 99% (inactive); under `COc1cc2[nH]c(=S)n(Cc3ccc(C)o3)c(=O)c2cc1OC`, 100% (inactive); under `O=C(NCCS(=O)(=O)N1CCN(c2ccccc2)CC1)c1ccco1`, 98% (inactive).
